High-throughput results from PubChem BioAssay.
Shown are actives, neighbours in structure and some others; about 6.8% of the full set was active somewhere.
C diff HTS: C. difficile growth inhibition; 0.25% of 86,000 active; AID 1259249; Clostridium difficile clinical isolate growth, OD600, 24 h; hits give low values; growth activity, negative = inhibition, % at 16 µg/mL (by protocol);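 active = mean growth activity at or below -80% and every replicate also at or below -80%; inconclusive = mean at or below -80% but some replicate above -80%; inactive = mean growth activity above -80%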;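 also: 0% = DMSO wells and -100% = levofloxacin 16 µg/mL wells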
Tcruzi prolif: blocks T. cruzi growth in NIH3T3 culture; T. cruzi beta-gal in NIH3T3, GalScreen luminescence, 90 h; inhibition, % at 8.34 µM; 5.9% of 77,000 active;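 active = mean inhibition above about 93%, with at least 55% of replicates each passing it, limit read from the data, passing the limit was not always enough; inconclusive = only one of those two conditions holds; inactive = neither condition holds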
Pf Dd2 growth: blocks growth of Plasmodium falciparum Dd2 parasites. P. falciparum Dd2 growth, SYBR Green, 72 h; hits give low values. activity change, % at 10 µM. 2.3% of 94,000 active; in the data active = activity change below about -80%; inconclusive = no clear call, values can overlap the other calls
Active calls of the source: *; ? = inconclusive; . = no result shown.

SMILES	C diff HTS	Tcruzi prolif	Pf Dd2 growth
COc1ccc2c3c([nH]c2c1)[C@@H](CO)N(Cc1cc(F)ccc1F)CC31CCN(C(=O)CN(C)C)CC1	6	.	-85*
COCC#Cc1ccc([C@H]2[C@H]3CN(S(=O)(=O)c4ccccc4F)CCCCN3[C@H]2CO)cc1	5	59	2
C[C@@H]1CN([C@H](C)CO)C(=O)c2cc(/C=C/c3ccccc3)cnc2O[C@@H]1CN(C)C(=O)c1ccccc1	3	58	-61
C[C@@H]1CN([C@@H](C)CO)S(=O)(=O)c2ccc(Br)cc2O[C@@H]1CN(C)Cc1ccccc1	2	62	-5
C[C@H]1CN([C@@H](C)CO)C(=O)Cc2cc(NC(=O)Nc3ccccc3)ccc2O[C@H]1CN(C)Cc1ccc(C(=O)Nc2ccccc2N)cc1	7	.	-76
C[C@@H]1CN([C@@H](C)CO)C(=O)c2cccc(NC(=O)CCCCCC(=O)Nc3ccccc3N)c2O[C@H]1CN(C)S(C)(=O)=O	0	.	17
C[C@H]1CCCCO[C@H](CN(C)C(=O)Nc2ccc(C(F)(F)F)cc2)[C@@H](C)CN([C@@H](C)CO)C(=O)c2cc(NC(=O)C3CCCCC3)ccc2O1	-7	54	-84*
C[C@H]1CN([C@@H](C)CO)C(=O)c2cccc(NC(=O)Nc3ccc4c(c3)OCO4)c2O[C@@H]1CN(C)Cc1ccc(C(=O)O)cc1	-2	18	0
CC(=O)N1CCCCN2[C@H](C1)[C@H](c1ccc(-c3cccc(C)c3)cc1)[C@@H]2CO	2	74	16
C[C@@H]1CN([C@H](C)CO)C(=O)c2cccc(NC(=O)Nc3ccc4c(c3)OCO4)c2O[C@@H]1CN(C)Cc1ccc(C(=O)Nc2ccccc2N)cc1	.	110	-91*
CCCNC(=O)N1[C@H](CO)[C@H](c2ccc(C3=CCCC3)cc2)[C@@H]1C#N	-2	27	13
CN1c2ccc(C#Cc3cccnc3)cc2[C@H]2[C@H](CCN2C(=O)C2CCCC2)[C@H]1CO	0	.	-89*
C[C@H](O)C#Cc1ccc2c(c1)O[C@@H](CN(C)CC1CC1)[C@H](C)CN([C@H](C)CO)S2(=O)=O	-7	-42	-45
O=C(Cc1ccncc1)N1CC[C@@H]2[C@@H](CO)Nc3ccc(-c4cccc(F)c4)cc3[C@@H]21	1	.	-92*
C[C@@H]1CN([C@@H](C)CO)C(=O)c2cc(NC(=O)C3CCCCC3)ccc2O[C@@H](C)CCCCO[C@H]1CN(C)S(=O)(=O)c1ccc(Cl)cc1	-4	87	-83*
N#C[C@H]1[C@H](c2ccc(C#Cc3ccccc3F)cc2)[C@H](CO)N1C(=O)c1cccnc1	4	91	-87*
CC(C)NC(=O)N[C@H]1CC[C@H](CC(=O)NCCN2CCCC2)O[C@@H]1CO	3	13	13
COCC(=O)N1CCCCN2[C@H](C1)[C@@H](c1ccc(-c3ccc(C)cc3)cc1)[C@@H]2CO	-10	-9	8
C[C@@H]1CCCCO[C@@H](CN(C)S(=O)(=O)c2ccc(F)cc2)[C@@H](C)CN([C@H](C)CO)C(=O)c2cc(NS(=O)(=O)c3ccc(F)cc3)ccc2O1	-1	49	-47
Cc1ccc(S(=O)(=O)Nc2ccc3c(c2)C(=O)N([C@@H](C)CO)C[C@@H](C)[C@@H](CN(C)S(C)(=O)=O)O3)cc1	-2	15	15
C[C@@H]1CCCCO[C@H](CN(C)Cc2ccc(C(F)(F)F)cc2)[C@@H](C)CN([C@@H](C)CO)C(=O)c2cc(NC(=O)Cc3ccccc3)ccc2O1	.	6	-89*
C[C@@H]1CN([C@H](C)CO)C(=O)c2cc(NC(=O)Nc3cccc4ccccc34)ccc2O[C@H]1CN(C)Cc1ccncc1	.	41	-10
C[C@@H]1CCCCO[C@H](CN(C)C(=O)Nc2ccc(C(F)(F)F)cc2)[C@H](C)CN([C@@H](C)CO)C(=O)c2cc(NC(=O)CCC(F)(F)F)ccc2O1	4	101	-67
O=C(C[C@@H]1C=C[C@@H](NC(=O)C2CC2)[C@H](CO)O1)NCc1ccccc1Cl	.	-29	21
C[C@H](CO)N1C[C@H](C)[C@H](CN(C)S(=O)(=O)c2cccc(F)c2)Oc2ncc(C#CC3CCCC3)cc2C1=O	-5	100	-41
SMILES	C diff HTS	Tcruzi prolif	Pf Dd2 growth
O=C(NC1CCCCC1)N[C@@H]1CC[C@H](CC(=O)N2CCOCC2)O[C@@H]1CO	-7	.	15
C[C@H]1CN([C@@H](C)CO)C(=O)c2cc(NC(=O)CCN3CCOCC3)ccc2O[C@H]1CN(C)Cc1ccc(C(=O)O)cc1	.	9	29
COc1cccc(C#Cc2cnc3c(c2)C(=O)N([C@H](C)CO)C[C@H](C)[C@H](CN(C)C(=O)C2CCCCC2)O3)c1	0	.	-86*
CO[C@@H]1CN(C)C(=O)c2ccc(NC(=O)C3CC3)cc2OC[C@@H](C)N(C(=O)c2ccccn2)C[C@@H]1C	.	40	-18
C[C@@H]1CN([C@H](C)CO)C(=O)c2cc(NC(=O)C3CCCCC3)ccc2O[C@@H](C)CCCCO[C@@H]1CN(C)C(=O)Nc1cccc2ccccc12	7	64	-91*
CCCC#Cc1cnc2c(c1)C(=O)N([C@@H](C)CO)C[C@H](C)[C@@H](CN(C)Cc1ccc3c(c1)OCO3)O2	8	.	-37
CCCNC(=O)N1[C@@H](CO)[C@H](c2ccc(C3=CCCC3)cc2)[C@@H]1CNC(C)=O	-4	-11	18
O=C(Nc1ccc(F)cc1)N1[C@@H]2CNC[C@H]1C2c1ccc(-c2ccccc2)cc1 (stereo partly drawn)	59	.	20
CCCC(=O)Nc1ccc2c(c1)C(=O)N(C)C[C@H](OC)[C@H](C)CN(CC1CCOCC1)[C@H](C)CO2	.	-4	.
C[C@H](CO)N1C[C@H](C)[C@H](CN(C)Cc2ccc(Oc3ccccc3)cc2)Oc2ccc(NC(=O)CCCCCC(=O)Nc3ccccc3N)cc2CC1=O	2	27	-84*
COc1ccc(NC(=O)Nc2ccc3c(c2)C(=O)N([C@@H](C)CO)C[C@@H](C)[C@@H](CN(C)CC2CCCCC2)OCCCC[C@H](C)O3)cc1	-5	80	-72
COc1ccc2c3c(n(C)c2c1)[C@@H](CO)N(C(=O)Nc1ccc(F)cc1)CC31CCN(Cc2cccnc2)CC1	-8	.	-89*
C[C@@H]1CN([C@H](C)CO)C(=O)c2cc(NC(=O)C3CCCCC3)ccc2O[C@@H](C)CCCCO[C@H]1CN(C)Cc1ccc(Cl)c(Cl)c1	12	89	-90*
C[C@@H]1CCCCO[C@H](CN(C)Cc2ccccc2)[C@H](C)CN([C@@H](C)CO)C(=O)c2cc(NC(=O)c3ccncc3)ccc2O1	-6	84	-14
CC(=O)N1CC2(C1)[C@@H](c1ccc(-c3cccc(F)c3)cc1)[C@@H](CO)N2CC1CC1	1	.	-27
CO[C@@H]1CN(C)C(=O)c2cc(NC(=O)Nc3ccc(Cl)c(Cl)c3)ccc2OC[C@H](C)NC[C@@H]1C	-97*	-42	-67
